# Assay results reported in PubChem BioAssay (NCATS).
# Inconclusive results are not listed. A call without a number means that no potency is given here. Calls of active or inactive are those of the source. Calls follow the shape of the dose curve; as a rule, active = well fitted inhibition curve with a large enough effect; inconclusive = small, poorly fitted or top-dose-only effect; inactive = no such curve, though single readings can be large or run the other way.
# Biological target: Rap guanine nucleotide exchange factor 4 (Homo sapiens) (UniProt Q8WZA2)
# Assay: Confirmatory qHTS for antagonist of cAMP-regulated guanine nucleotide exchange factor 4 (EPAC2) (AID 1645885); also: nearly all actives have a fitted effect of over 25% in size
# Settings: EPAC2 Rap1B-BODIPY-GDP exchange fluorescence, biochemical; series mostly up to 12.7 µM
# Potency is read from the fitted curve at half-maximal effect.
# Chain of Rap guanine nucleotide exchange factor 4 (Homo sapiens) (Q8WZA2 whole entry, looked up): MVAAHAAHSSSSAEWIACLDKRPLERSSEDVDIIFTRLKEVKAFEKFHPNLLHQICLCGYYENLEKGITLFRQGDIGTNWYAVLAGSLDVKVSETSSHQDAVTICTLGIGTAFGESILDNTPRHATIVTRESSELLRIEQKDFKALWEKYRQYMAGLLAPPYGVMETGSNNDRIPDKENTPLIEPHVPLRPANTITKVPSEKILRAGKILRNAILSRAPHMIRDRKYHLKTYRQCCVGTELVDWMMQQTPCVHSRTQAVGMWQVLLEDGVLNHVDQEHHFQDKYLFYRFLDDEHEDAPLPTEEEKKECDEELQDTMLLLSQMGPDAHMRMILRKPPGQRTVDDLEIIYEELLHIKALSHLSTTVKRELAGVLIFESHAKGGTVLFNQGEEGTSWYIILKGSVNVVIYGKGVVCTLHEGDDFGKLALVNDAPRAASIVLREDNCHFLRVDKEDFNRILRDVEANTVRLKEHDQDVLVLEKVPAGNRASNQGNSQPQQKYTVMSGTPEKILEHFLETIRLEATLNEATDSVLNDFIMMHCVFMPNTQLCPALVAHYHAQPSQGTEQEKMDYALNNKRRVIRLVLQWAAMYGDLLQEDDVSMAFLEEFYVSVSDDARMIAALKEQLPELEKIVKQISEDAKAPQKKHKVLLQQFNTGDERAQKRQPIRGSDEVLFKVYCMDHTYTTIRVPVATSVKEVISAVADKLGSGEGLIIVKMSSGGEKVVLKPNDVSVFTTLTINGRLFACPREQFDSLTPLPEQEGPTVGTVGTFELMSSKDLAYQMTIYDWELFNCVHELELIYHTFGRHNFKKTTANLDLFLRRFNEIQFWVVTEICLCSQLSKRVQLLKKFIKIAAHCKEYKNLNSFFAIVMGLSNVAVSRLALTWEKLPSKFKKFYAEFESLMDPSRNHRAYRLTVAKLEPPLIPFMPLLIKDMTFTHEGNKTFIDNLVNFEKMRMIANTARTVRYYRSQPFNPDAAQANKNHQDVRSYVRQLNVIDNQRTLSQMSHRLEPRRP
row,SMILES,Potency
1,Cc1cccn2cc(CCNC(=O)c3ccco3)nc12,inactive
2,COC(=O)c1ccc2nc(-c3ccccc3)c(Cc3ccccc3C(F)(F)F)n2c1,757 nM (active)
3,Cc1cc(-c2nn(-c3ccccc3F)cc2CN2CCCC(O)C2)c(C)s1 (configuration not stated),inactive
4,O=c1[nH][nH]c(-c2ccccc2O)c1C(C[N+](=O)[O-])c1ccc(Cl)cc1Cl (configuration not stated),inactive
5,COc1cccc2c1OC1(C)CC2/C(=C(\C)O)C(=O)N1 (configuration not stated),inactive
6,COc1ccc(S(=O)(=O)NC(CCSC)C(=O)NC2CCCCC2)cc1 (configuration not stated),inactive
7,CSc1ccccc1C(=O)Nc1ccc(C)cc1C,inactive
8,Cc1c2cn[nH]c(=O)c2c(C)n1-c1ccccc1,inactive
9,Cc1[nH][nH]c(=O)c1C(c1c(C)[nH][nH]c1=O)c1cn(Cc2cccc3ccccc23)c2ccccc12,inactive
10,CCc1ccccc1N(C)S(=O)(=O)c1ccc2[nH]cc(C(=O)N3CCc4ccccc43)c(=O)c2c1,inactive
11,O=C1C2CCCN2C(c2ccccc2F)N1c1cccc(Cl)c1 (configuration not stated),inactive
12,CC(=O)NNC(=O)c1sc(=S)n2c1[nH]c(=O)c1sccc12,inactive
13,Cc1ccc(C2CC(=O)Oc3cc(C)c(Br)c(C)c32)cc1 (configuration not stated),2130 nM (active)
14,O=C(O)c1ccc(N/N=C/c2cccc(C(F)(F)F)c2)cc1,inactive
15,CC(=O)Nc1cc(C(=O)NCc2ccco2)ccc1Sc1ccc(C)cc1,inactive
16,O=C(C1=C(O)C(=O)N(c2nc3ccc(Cl)cc3s2)C1c1ccco1)c1ccco1 (configuration not stated),inactive
17,CC1(C(=O)NS(=O)(=O)c2ccc3c(c2)CCO3)CCN1C(=O)C1(c2ccc(Cl)cc2)CCC1 (configuration not stated),inactive
